Results on 37 compounds are retold here after PubChem BioAssay (NCI).

Compounds without any hit were thinned out: in the full panel of roughly 83,000, 20% have a hit.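 Negative percent growth values reflect cell death: -40 means 40% of the cells present at the start died, and -100 means all died.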 A number with no mark means an inactive call. Active and inactive are the calls of the source. Rule for the calls: active = growth percent below 10; inactive = the rest.

For the test, the system named is MDA-MB-468 breast. In words: NCI-60 one-dose screen, 48 h (100 = growth as untreated, 0 = no growth, -100 = all killed). The settings on record: 10 µM unless noted.

On to `CC(=O)O[C@H]1CC2CCC3C(CC[C@@]4(C)C3C[C@H]([N+]3(C)CCCCC3)[C@@H]4OC(C)=O)[C@@]2(C)C[C@@H]1N1CCCCC1` (some centres not stated), for which the growth was 106%.
As for `CCO/C=N/C1=C(C#N)C(c2ccc(F)cc2)c2sc3c(F)cccc3c2O1` (configuration not stated), the growth was 27.2%.
On to `O=C(/C=C/c1ccc(Cl)cc1)c1ccc(Br)cc1`, for which the growth is 107%.
In the case of `CCN(CC)CCC(CNc1ccnc2cc(Cl)ccc12)c1ccc(Cl)cc1` (configuration not stated), the growth is -86.6% (active).
As for `O=C1C(=O)c2ccccc2C(O)=C1CCCc1ccc(Oc2ccccc2)cc1`, the growth is 44.7%.
Take `COc1cc(-c2nc(Nc3nc4ccccc4[nH]3)nc(N)c2C#N)cc(OC)c1OC`: the growth is 48.5%.
Regarding `Cc1ccc(NC(=O)N[C@@H](Cc2cc(F)cc(F)c2)C(=O)N[C@@H]2C(=O)N3CCC[C@H]3C(=O)N3CCCC[C@H]3C(=O)N[C@@H](C)C(=O)N3C[C@H](C)C[C@H]3C(=O)O[C@H]2C)cc1`, the growth is 5.99% (active).
With `CCn1c(SC/C(=N/O)c2ccccc2)nnc1-c1ccccc1`, the growth was 108%.
For the compound `C#COc1cccc(Nc2ncnc3cc(NC(=O)[C@@H](C)Cl)ccc23)c1`, the growth is 12% [6.25 µM].
In the case of `N#Cc1c(-c2ccc(Cl)cc2)nc(SCc2ccc([N+](=O)[O-])cc2)nc1N1CCNCC1` it was -44.2% (active); in that of `COc1ccccc1C(=O)NC(=S)Nc1ccc(-c2nc3ccccc3[nH]2)cc1`, 75.1%; in that of `CC(C)CCC[C@@H](C)[C@H]1CC[C@H]2[C@@H](Nc3ccc(O)cc3)CCC[C@]12C`, -13.8% (active).
Regarding `CCN1C(=O)N(CC)C2C1NN=c1s/c(=C3\C(=O)N(C(C)C)c4ccccc43)c(=O)n12` (configuration not stated), the growth is 16.5%.
For `COc1ccc(-c2cncnc2N)cc1OC`, the growth is 116%.
Turning to `O=[N+]([O-])c1ccc(C2CC(c3ccccc3)=Nc3ccccc3S2)cc1` (configuration not stated), the growth is 77.7%.
For `CC/C(=C(\c1ccc(O)cc1)c1ccc(OCCN(C)CCN(C)C(=O)CCCCC(=O)c2c(C)[nH]c(/C=C3\N=C(c4ccc[nH]4)C=C3OC)c2C)cc1)c1ccccc1`, the growth was 80%.
In the case of `O=[N+]([O-])c1ccc(NCSc2ccc(Cl)cc2)cc1`, the growth was 98.6%.
Regarding `COC(=O)Nc1nc2ccc(C(=O)c3ccccc3N(C)C3COC3)cc2[nH]1`, the growth is 23.8%.
`OCc1cccc2ccccc12`: the growth is 124%.
As for `C=C(C)[C@@H]1CC[C@]2(COCCCN)CC[C@]3(C)[C@H](CC[C@@H]4[C@@](C)(CCCNCCCN)[C@H](C(=C)C)CC[C@]43C)[C@@H]12`, the growth was -53.8% [100 µM] (active).
Consider `C#CCn1cnc2cnc(Nc3cccc(NC(=O)CCl)c3)nc21`, for which the growth is -17.3% [6.25 µM] (active).
`O=C(CN1CCOCC1)Nc1ccc2ncnc(Nc3ccc(OCc4cccc(F)c4)c(Cl)c3)c2c1`: the growth was -25.1% (active).
Regarding `CC(=O)Nc1ccc2c(c1)c(NC(C)=O)nn2C(=O)Nc1ccc(Cc2ccccc2)cc1`, the growth is 80.1%.
In the case of `CCOC(=O)C#Cc1c(C(=O)OCC)nnn1[C@@H]1O[C@H](COC(C)=O)[C@@H](OC(C)=O)[C@H]1OC(C)=O`, the growth was 61.5%.
As for `Cc1cc(C)c(C=O)c(C)c1`, the growth was 94.1%.
As to `COc1cc2nc3cc([N+](=O)[O-])ccc3c(NCCNCC(C)(C)O)c2cc1OC`, the growth was -37.5% (active).
Consider `CCN(CC)c1ccc2c(cc1=O)[C@@H](NC(C)=O)CCc1cc(OC)c(OC)c(OC)c1-2`, for which the growth is 36.9%.
In the case of `Cn1cc(C(=O)c2nc(-c3c[nH]c4ccccc34)no2)c2ccccc21` it was -4.38% (active).
In the case of `C#CCn1c(-c2cccc(OCCCCl)c2)nc2c1c(=O)n(C)c(=O)n2C`, the growth was 71.6%.
Then `N#CC1=C(N)Oc2ccc3ccccc3c2C1c1ccccc1Cl` (configuration not stated), with 31.1%; and `Cn1c(=O)c2[nH]c(NN)nc2n(C)c1=O`, with 122%; and `COc1ccc(C(=O)n2nc(CC(=O)NCc3ccccc3)nc2N)cc1`, with 105%.
For `CCN(CC)CCOc1ccc(C(=O)/C=C\c2ccc(Cl)cc2Cl)cc1`, the growth is 39.8%.
In the case of `c1ccc(Cn2nc3c(c2-c2ccccc2)-c2oncc2CC3)cc1` it was 101%; in that of `Oc1c(Br)cc(Br)c2ccc(Cn3cc(-c4ccccc4C(F)(F)F)nn3)nc12`, 72.4%; in that of `CCOc1ccncc1[N+](=O)[O-]`, 104%.
In the case of `c1cnc2ccc3ncccc3c2c1` it was 122%.
